Activity calls are given as the source filed them.
Columns and labels:
[1] = test system: Plasmodium falciparum Sir2 (PF13_0152, Sir2A); test: Plasmodium falciparum Sir2A binding compounds – biochemical, small-molecule microarray, 635 nm fluorescence, primary screen (AID 1098); details: fluorescence 635 nm, higher = more signal;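 further: score merges spot fluorescence intensity with its signal-to-noise ratio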
[2] = probe aDKK1 binding to arrayed compounds – biochemical, biotinylated probe, 635/667 nm fluorescence, primary screen (AID 1099); details: small-molecule microarray, higher = more signal;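 further: score merges 667nm spot fluorescence with signal to noise across triplicate slides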
[3] = probe aCHRDL2 binding to arrayed compounds – biochemical, biotinylated probe, 635/667 nm fluorescence, primary screen (AID 1100); details: small-molecule microarray, higher = more signal
[4] = change in splice reporter luminescence, either direction, cell-based, HEK293, spliceosome inhibition project, primary screen (AID 1101); details: HEK293 splicing luciferase reporter, 24 h, higher = more signal, called active from +8 up or from −8 down;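 further: HEK293 cells carrying a splicing-competent luciferase reporter gene; test concentration not given here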
[5] = molecular target: Fibroblast growth factor 10 (Homo sapiens) (UniProt O15520); test: compounds binding fibroblast growth factor 10 – biochemical, small-molecule microarray, 635 nm fluorescence, primary screen (AID 1102); details: FGF10 binding, fluorescence 635 nm, higher = more signal
[6] = test system: glycogen synthase kinase-3 (GSK3A per assay name; protocol says GSK3B); test: compounds binding glycogen synthase kinase-3 – biochemical, small-molecule microarray, 635 nm fluorescence, GSK3A, primary screen (AID 1103); details: fluorescence 635 nm, higher = more signal; further: the record names both GSK3A and GSK3B
[7] = molecular target: Epidermal growth factor receptor (Homo sapiens) (UniProt P00533); test: compounds binding epidermal growth factor receptor – biochemical, small-molecule microarray, 635 nm fluorescence, primary screen (AID 1104); details: EGFR binding, higher = more signal;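 further: score merges 667 nm emission intensity with spot signal to noise over triplicate slides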
[8] = molecular target: Follistatin-related protein 3 (Homo sapiens) (UniProt O95633); test: compounds binding follistatin-related protein 3 – biochemical, small-molecule microarray, 635 nm fluorescence, primary screen (AID 1105); details: FSTL3 binding, higher = more signal;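 further: score merges emission near 667 nm and signal to noise per printed spot across three slides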
[9] = molecular target: Dickkopf-related protein 1 (Homo sapiens) (UniProt O94907); test: small molecules binding DKK1 protein – biochemical, small-molecule microarray, 635 nm fluorescence scan, primary screen (AID 1106); details: higher = more signal;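 further: score merges emission near 667 nm with signal to noise over three replicate slides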
[10] = test system: Inhibin beta A chain (activin A); test: small molecules binding activin A – biochemical, small-molecule microarray, 635 nm fluorescence scan, primary screen (AID 1107); details: INHBA, higher = more signal;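 further: mouse activin A protein probed at 4.33 µg/mL on printed slides; score merges bound-protein fluorescence near 667 nm with spot signal-to-noise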
[11] = test system: Human papillomavirus type 1a protein E7 (residues 44-93); test: small molecules binding HPV E7 44-93 – biochemical, small-molecule microarray, residues 44-93, 635 nm fluorescence, primary screen (AID 1108); details: fluorescence 635 nm, higher = more signal;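 further: E7 fragment applied at 1 µg/mL in TBST for 1 h at 4 C; score combines spot fluorescence with its signal to noise ratio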
[12] = hepatitis C replication reporter changes, two-sided – Huh7 cells, luciferase reporter, HCV replication inhibitor project, primary screen (AID 1109); details: Huh7 HCV replicon luciferase reporter, 48 h; higher = more signal;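 further: huh7 hepatoma cells harbouring a luciferase neomycin HCV replicon reporter; luciferase luminescence as measure of HCV replicon replication; test concentration not given here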
[13] = molecular target: Left-right determination factor 2 (Homo sapiens) (UniProt O00292); test: small molecules binding LEFTY2 protein – biochemical, small-molecule microarray, 635 nm fluorescence scan, primary screen (AID 1110); details: higher = more signal
[14] = molecular target: Calmodulin-1 (Homo sapiens) (UniProt P0DP23); test: small molecules binding calmodulin-1 with EGTA – biochemical, small-molecule microarray, Cy5-labelled CALM1, profiling panel (AID 1111); details: Cy5-CALM1 binding fluorescence, higher = more signal;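 further: labelled calmodulin applied in Tris saline Tween buffer holding calcium plus EGTA and DTT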
[15] = molecular target: Calmodulin-1 (Homo sapiens) (UniProt P0DP23); test: small molecules binding Ca-loaded calmodulin-1 – biochemical, small-molecule microarray, Cy5-labelled CALM1, plus calcium, artefact control for SMM control-protein annotation, profiling panel (AID 1112); details: Cy5-CALM1 binding fluorescence, higher = more signal;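 further: score merges spot fluorescence with signal to noise from triplicate slides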
[16] = probe aWnt5a binding to arrayed compounds – biochemical, biotinylated probe, 635/667 nm fluorescence, primary screen (AID 1113); details: small-molecule microarray, higher = more signal;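 further: score merges 667 nm fluorescence intensity with signal-to-noise per printed feature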
[17] = probe aShh binding to arrayed compounds – biochemical, biotinylated probe, 635/667 nm fluorescence, primary screen (AID 1114); details: small-molecule microarray, higher = more signal;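 further: probe is biotin-labelled aShh protein from a stem cell growth factor screen; measures binding of labelled protein to compounds printed on the slide; score merges feature fluorescence at 667 nm with signal-to-noise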
[18] = probe aNog binding to arrayed compounds – biochemical, biotinylated probe, 635/667 nm fluorescence, primary screen (AID 1115); details: small-molecule microarray, higher = more signal;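 further: probe is biotinylated aNog protein used at 0.15 µg/mL for 1 h at 4 C; z-score combines 667 nm fluorescence of each spot with its signal to noise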
[19] = molecular target: Torsin-1A-interacting protein 1 (Homo sapiens) (UniProt Q5JTV8); test: compound microarray binding of lysate hLAP1 – cell lysate, small-molecule microarray, COS7 lysate, 635/667 nm fluorescence, primary screen (AID 1116); details: 635 nm fluorescence, higher = more signal
[20] = molecular target: Alpha-bungarotoxin (Bungarus multicinctus) (UniProt P60615); test: compounds binding labelled alpha-BTX control protein – biochemical, small-molecule microarray, Alexa647 label, 635/667 nm fluorescence, artefact control for SMM control protein annotation, profiling panel (AID 1117); details: alpha-BTX-A647 binding fluorescence, higher = more signal
Alpha-bungarotoxin (Bungarus multicinctus), sequence (P60615 whole entry, looked up): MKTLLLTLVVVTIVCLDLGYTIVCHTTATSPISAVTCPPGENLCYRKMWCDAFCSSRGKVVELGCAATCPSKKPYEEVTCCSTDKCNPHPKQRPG

Follistatin-related protein 3 (Homo sapiens), sequence (O95633 whole entry, looked up): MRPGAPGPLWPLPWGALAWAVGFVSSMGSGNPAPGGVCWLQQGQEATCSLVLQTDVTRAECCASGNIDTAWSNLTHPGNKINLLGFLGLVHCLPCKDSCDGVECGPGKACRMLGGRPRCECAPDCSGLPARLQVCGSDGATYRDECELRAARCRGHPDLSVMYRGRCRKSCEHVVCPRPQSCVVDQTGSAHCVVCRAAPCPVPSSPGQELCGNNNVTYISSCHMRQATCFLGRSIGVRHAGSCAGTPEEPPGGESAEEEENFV
Torsin-1A-interacting protein 1 (Homo sapiens), sequence (Q5JTV8 whole entry, looked up): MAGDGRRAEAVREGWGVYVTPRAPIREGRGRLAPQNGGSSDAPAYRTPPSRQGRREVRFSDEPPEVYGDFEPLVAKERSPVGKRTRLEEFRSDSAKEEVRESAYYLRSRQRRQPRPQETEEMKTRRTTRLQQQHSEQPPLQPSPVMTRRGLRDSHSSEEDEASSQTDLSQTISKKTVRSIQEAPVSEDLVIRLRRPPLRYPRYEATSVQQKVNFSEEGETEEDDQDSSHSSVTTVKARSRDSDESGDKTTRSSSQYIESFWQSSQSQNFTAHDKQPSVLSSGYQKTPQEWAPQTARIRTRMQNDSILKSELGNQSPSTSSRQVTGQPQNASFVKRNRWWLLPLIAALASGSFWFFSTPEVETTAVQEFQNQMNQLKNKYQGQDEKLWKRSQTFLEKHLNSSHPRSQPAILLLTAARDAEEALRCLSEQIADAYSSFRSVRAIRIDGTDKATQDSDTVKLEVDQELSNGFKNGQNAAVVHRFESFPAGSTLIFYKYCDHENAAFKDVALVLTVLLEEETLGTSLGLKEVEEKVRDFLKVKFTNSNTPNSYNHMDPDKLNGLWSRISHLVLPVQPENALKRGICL
Fibroblast growth factor 10 (Homo sapiens), sequence (O15520 whole entry, looked up): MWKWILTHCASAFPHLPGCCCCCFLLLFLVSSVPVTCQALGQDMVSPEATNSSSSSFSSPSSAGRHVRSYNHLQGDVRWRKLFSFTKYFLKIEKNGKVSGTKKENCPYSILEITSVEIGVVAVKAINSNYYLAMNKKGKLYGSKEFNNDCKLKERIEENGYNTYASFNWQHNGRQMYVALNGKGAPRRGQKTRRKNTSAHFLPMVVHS
Dickkopf-related protein 1 (Homo sapiens), sequence (O94907 whole entry, looked up): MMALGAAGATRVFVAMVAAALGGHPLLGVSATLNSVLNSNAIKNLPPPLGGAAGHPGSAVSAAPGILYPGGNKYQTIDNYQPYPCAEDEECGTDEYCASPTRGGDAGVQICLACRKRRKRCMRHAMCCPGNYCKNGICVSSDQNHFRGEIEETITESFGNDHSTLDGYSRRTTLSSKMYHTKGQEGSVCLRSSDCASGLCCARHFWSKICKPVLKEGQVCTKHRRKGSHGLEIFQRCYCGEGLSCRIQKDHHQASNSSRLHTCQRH
Left-right determination factor 2 (Homo sapiens), sequence (O00292 whole entry, looked up): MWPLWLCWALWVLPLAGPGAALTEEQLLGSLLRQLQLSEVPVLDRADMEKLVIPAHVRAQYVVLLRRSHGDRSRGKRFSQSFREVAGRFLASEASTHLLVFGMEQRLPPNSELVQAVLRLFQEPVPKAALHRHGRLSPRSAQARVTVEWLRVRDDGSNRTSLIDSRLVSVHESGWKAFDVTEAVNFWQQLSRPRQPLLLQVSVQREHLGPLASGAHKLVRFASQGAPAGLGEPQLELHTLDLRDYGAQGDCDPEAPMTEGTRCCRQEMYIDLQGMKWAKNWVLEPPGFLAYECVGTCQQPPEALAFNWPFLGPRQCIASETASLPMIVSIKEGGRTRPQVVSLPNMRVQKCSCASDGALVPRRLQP
Epidermal growth factor receptor (Homo sapiens), sequence (P00533 whole entry, looked up): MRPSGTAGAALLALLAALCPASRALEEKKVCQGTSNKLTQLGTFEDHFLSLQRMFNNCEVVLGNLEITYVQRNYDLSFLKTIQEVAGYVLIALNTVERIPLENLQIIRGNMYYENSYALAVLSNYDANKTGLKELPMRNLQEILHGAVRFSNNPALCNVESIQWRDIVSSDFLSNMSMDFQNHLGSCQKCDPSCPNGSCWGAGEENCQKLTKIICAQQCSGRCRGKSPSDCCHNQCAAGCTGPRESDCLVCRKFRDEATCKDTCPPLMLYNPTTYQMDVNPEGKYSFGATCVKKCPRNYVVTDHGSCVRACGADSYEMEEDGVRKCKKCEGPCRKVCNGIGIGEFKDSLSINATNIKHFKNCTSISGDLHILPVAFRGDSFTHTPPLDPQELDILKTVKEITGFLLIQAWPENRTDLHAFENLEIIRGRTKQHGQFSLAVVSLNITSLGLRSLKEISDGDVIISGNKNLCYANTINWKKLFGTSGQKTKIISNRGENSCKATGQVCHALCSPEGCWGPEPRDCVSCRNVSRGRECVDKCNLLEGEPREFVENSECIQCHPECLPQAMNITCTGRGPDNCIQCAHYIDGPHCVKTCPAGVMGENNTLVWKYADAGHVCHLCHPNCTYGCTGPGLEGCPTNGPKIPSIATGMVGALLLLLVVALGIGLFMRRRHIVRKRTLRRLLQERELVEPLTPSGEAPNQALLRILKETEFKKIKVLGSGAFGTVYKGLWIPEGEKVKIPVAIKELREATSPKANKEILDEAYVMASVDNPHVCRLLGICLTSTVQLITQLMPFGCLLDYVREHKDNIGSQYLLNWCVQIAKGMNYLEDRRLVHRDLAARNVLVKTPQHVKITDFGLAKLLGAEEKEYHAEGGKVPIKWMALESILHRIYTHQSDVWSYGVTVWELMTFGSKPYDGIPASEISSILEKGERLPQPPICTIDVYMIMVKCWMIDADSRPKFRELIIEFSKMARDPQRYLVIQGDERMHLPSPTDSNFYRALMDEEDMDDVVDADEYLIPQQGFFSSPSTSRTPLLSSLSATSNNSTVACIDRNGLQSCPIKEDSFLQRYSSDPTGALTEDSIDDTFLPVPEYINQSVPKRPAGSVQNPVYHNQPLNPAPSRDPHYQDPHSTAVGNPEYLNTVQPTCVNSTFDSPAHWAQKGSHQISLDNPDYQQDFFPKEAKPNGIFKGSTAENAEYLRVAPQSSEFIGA

SMILES	composite z-score [1]	composite z-score [2]	composite z-score [3]	z-score [4]	composite z-score [5]	composite z-score [6]	composite z-score [7]	composite z-score [8]	composite z-score [9]	composite z-score [10]	composite z-score [11]	z-score [12]	composite z-score [13]	composite z-score [14]	composite z-score [15]	composite z-score [16]	composite z-score [17]	composite z-score [18]	composite z-score [19]	composite z-score [20]
O=C(NC1CC1)[C@@H]1c2ccccc2C(=O)N(Cc2ccccc2C(F)(F)F)[C@H]1c1ccc(CO)cc1	0.271	0.561	0.341	-0.0246 (inactive)	0.554	1.27	0.388	0.471	0.113	0.708	1.06	-0.639	0.319	0.64	0.585	-0.0977	0.172	0.0272	0.714	0.353
COc1ccc([Si](C)(C)[C@H]2[C@H](CC(=O)N(CCO)Cc3ccccc3)O[C@@]3(C(=O)N(Cc4cccc(N5C(=O)COc6ccccc65)c4)c4ccccc43)[C@@H]2C)cc1	1.29	-0.209	0.202	-2.08 (inactive)	0.963	0.183	0.456	0.628	0.506	0.702	-0.591	-3.88	0.962	-0.13	-0.408	-0.203	0.564	0.389	0.836	1.57
CC(C)(C)OC(=O)CC[C@@]12N=C(c3ccc(OCCCO)cc3)O[C@@H]1c1ccccc1N(Cc1ccccc1)C2=O	0.727	0.692	1.05	-0.00084 (inactive)	0.732	1.19	-0.244	0.51	0.117	1.14	-0.0568	-2.38	-0.202	0.61	0.621	-0.0327	0.138	0.943	0.786	1.36
C=C(COC)C(=O)CC[C@@H](OC(=O)c1ccccc1-c1ccccc1C(=O)O)c1cccc(OCCO)c1	0.147	-0.0386	0.0203	0.306 (inactive)	0.552	-0.116	-0.837	-0.0053	-0.0221	1.19	-1.75	-0.54	0.0941	-1.17	-1.09	-0.096	-0.153	0.176	0.671	1.02
O=c1n(-c2ccccc2)c(=O)n2n1CC(COc1ccccc1)=C1[C@@H](CCc3ccccc3)OB(O)C[C@@H]12	0.812	-0.178	-0.482	-1.14 (inactive)	1.02	0.59	0.235	0.728	0.488	0.0187	0.398	-1.91	0.41	0.0534	0.205	0.0181	0.277	-0.118	0.684	1.17
CC(C)(C)OC(=O)CC[C@@]12N=C(c3ccc(OCCCO)cc3)O[C@@H]1c1ccccc1CN(Cc1ccccc1)C2=O	1.39	0.578	0.505	-0.0992 (inactive)	1.14	1.19	0.12	0.459	0.388	0.682	0.33	-2.92	-0.152	0.927	0.368	-0.0981	1.23	0.36	0.886	0.941
